Results: PubChem BioAssay (NCATS)
Results filed as inconclusive are left out. The source made the active and inactive calls. Calls follow the shape of the dose curve; as a rule, active = well fitted cell-killing curve with a large enough effect; inconclusive = small, poorly fitted or top-dose-only effect, or effect the other way; inactive = flat fitted curve, though single readings scatter. Where a SMILES comes first, the peptide text is derived from it. [ ]: non-standard residue; d: D form. ξ: configuration not given here. ξTyr(βOH) = NC(C(=O)O)C(O)c1ccc(O)cc1

test system: Tov112D; test: Primary qHTS to identify gynecologic anti-cancer compounds using libraries of approved drugs and bioactive compounds (AID 1345084); details: Gynecologic cancer cell panel viability, ATPlite luminescence, 48 h; series mostly up to 57.5 µM; activity change, negative = cytotoxicity: at the top concentration; also: nearly all actives have a fitted effect of over 55% in size
Procedure, shortened: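 48 h compound exposure at 37 C, 5% CO2; five-point qHTS. ATPlite luminescence readout of cell ATP.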
% is scaled to controls: 0 for no effect and ±100 for the full control effect.

Compound	activity change, negative = cytotoxicity
CC1=C2CC(C)(C)CC2C(O)C2=C(C1)C(=O)OC2O (configuration not stated)	0.456% (inactive)
C=C1C(O)C(OC(=O)c2ccccc2)C2C(C)(C(=O)O)CCCC2(C)C1CC/C(C)=C\CO (configuration not stated)	3.64% [at 25.3 µM] (inactive)
C[C@]1(O)CC[C@@H]2C(C(=O)O)=CO[C@@H](O[C@@H]3O[C@H](COC(=O)/C=C/c4ccc(O)c(O)c4)[C@@H](O)[C@H](O)[C@H]3O)[C@@H]21	6.83% [at 25.3 µM] (inactive)
C/C=C(\C)C(=O)OC1C(C)C2(O)C3C=C(C)C(=O)C3CC(CO)=CC2C2C(C)(C)C12OC(C)=O (configuration not stated)	0.107% [at 25.3 µM] (inactive)
CC(=O)OC1CC2(C)C(CCC(C)C23Cc2c(O)cc4c(c2O3)CNC4=O)C(C)(C)C1O (configuration not stated)	1.07% [at 25.3 µM] (inactive)
C[C@@]1(O)[C@H](O)[C@@H](CO)O[C@H]1n1cnc2c(=O)[nH]c(N)nc21	5.89% (inactive)
COc1ccc(C(=O)NCc2cc(C(C)C)no2)cc1OC1CCN(C)CC1	1.05% (inactive)
O=c1[nH]ccc2nc(-c3ccc(CN4CCC(c5nc(-c6ccccn6)n[nH]5)CC4)cc3)c(-c3ccccc3)cc12	3.09% (inactive)
COC(=O)C1=COC(OC2OC(CO)C(O)C(O)C2O)C2C(C)CC(=O)C12O (configuration not stated)	2.58% [at 25.3 µM] (inactive)
CC(=O)O[C@@H]1[C@H](O[C@@H]2O[C@H](CO)[C@@H](O)[C@H](O)[C@H]2O)[C@@H](O[C@@H]2O[C@@H](C)[C@H](O)[C@@H](O[C@@H]3O[C@H](CO)[C@@H](O)[C@H](O)[C@H]3O)[C@H]2O)[C@H](OC(=O)[C@]23CCC(C)(C)C[C@H]2C2=CCC4[C@@]5(C)C[C@H](O)[C@H](O[C@@H]6O[C@H](C(=O)O)[C@@H](O)[C@H](O)[C@H]6O)[C@@](C)(C(=O)O)C5CC[C@@]4(C)[C@]2(C)CC3)O[C@@H]1C (some centres not stated)	7.58% [at 6.55 µM] (inactive)
C[C@@H]1O[C@@H](O[C@H]2[C@H](O)[C@@H](O)[C@H](OC(=O)[C@]34CCC(C)(C)C[C@H]3C3=CCC5[C@@]6(C)CC[C@H](O[C@@H]7O[C@H](C(=O)O)[C@@H](O)[C@H](O)[C@H]7O)C(C)(C)C6CC[C@@]5(C)[C@]3(C)CC4)O[C@@H]2CO)[C@H](O)[C@H](O)[C@H]1O (some centres not stated)	-16.2% [at 11.6 µM] (inactive)
C[C@@H]1O[C@@H](O[C@H]2[C@H](O[C@H]3[C@H](O[C@H]4CC[C@@]5(C)C(CC[C@]6(C)C5CC=C5[C@@H]7CC(C)(C)CC(=O)[C@]7(C)CC[C@]56C)[C@@]4(C)CO)O[C@H](C(=O)O)[C@@H](O)[C@@H]3O)O[C@H](CO)[C@H](O)[C@@H]2O)[C@H](O)[C@H](O)[C@H]1O (some centres not stated)	-2.67% [at 11.6 µM] (inactive)
O=C(O[C@@H]1O[C@H](CO)[C@@H](O)[C@H](O)[C@H]1O)c1ccccc1	-1.17% (inactive)
COc1cc(C(CO)C(OC2OC(CO)C(O)C(O)C2O)c2ccc(O)c(OC)c2)ccc1O (configuration not stated)	6.93% [at 25.3 µM] (inactive)
COc1ccc(C2COc3cc(O)ccc3C2)c(O)c1OC (configuration not stated)	-14.9% (inactive)
C=C1CCC2[C@@](C)(C(=O)O)CCC[C@@]2(C)[C@@H]1CCc1ccoc1 (some centres not stated)	-0.574% [at 38.5 µM] (inactive)
CC(C)C1NC(=O)CNC(=O)C2CCCN2C(=O)C(Cc2c[nH]c3ccccc23)NC(=O)CNC(=O)C(C(O)c2ccc(O)cc2)NC(=O)CNC1=O (configuration not stated) (cyclo(G[ξTyr(βOH)]GWPGV); configuration not given here)	2.61% [at 25.3 µM] (inactive)
COCCN1CCC(C(=O)NO)(S(=O)(=O)c2ccc(Oc3ccc(OC(F)(F)F)cc3)cc2)CC1	1.81% (inactive)
COc1cc(/C=C/C(=O)O[C@@H]2O[C@H](CO)[C@@H](O)[C@H](O)[C@H]2O)ccc1O	1.43% [at 38.5 µM] (inactive)

Compound	activity change, negative = cytotoxicity
C/C(=C\C(=O)C(C)C1CCC2C3=C(CCC21C)C1(C)CCC(=O)C(C)(C)C1(O)CC3)C(C)(C)O (configuration not stated)	-16.9% [at 25.3 µM] (inactive)
CC(C)CC[C@@H](O)[C@](C)(O)[C@H]1CC[C@@]2(O)C3=CC(=O)[C@@H]4C[C@@H](O)[C@@H](O)C[C@]4(C)[C@H]3CC[C@]12C	16.8% (inactive)
Cc1cc(O[C@@H]2O[C@H](COC(=O)CC(=O)O)[C@@H](O)[C@H](O)[C@H]2O)c(C(C)C)cc1O	-19.8% [at 25.3 µM] (inactive)
CC1(C)CC[C@]2(C(=O)O)CC[C@]3(C)C(=CCC4[C@@]5(C)CC[C@H](O)C(C)(C)C5CC[C@]43C)C2C1 (some centres not stated)	2.59% [at 25.3 µM] (inactive)
Cc1onc(-c2ccccc2Cl)c1C(=O)N(C)c1ccc(Cl)cc1	7.99% (inactive)
Cc1occc1C(=O)n1ccnc1	1.24% (inactive)
CC(C)/C=C1/NC(=O)C(C(C)C)n2c1nc1c(O)cccc1c2=O (configuration not stated)	4.2% [at 38.5 µM] (inactive)
CCN1CCN(C(=O)N[C@@H](C(=O)N[C@@H]2C(=O)N3[C@@H]2SC(C)(C)[C@@H]3C(=O)O)c2ccccc2)C(=O)C1=O	17.8% (inactive)
Cc1ccc(-n2nc(C(C)(C)C)cc2NC(=O)Nc2cc(COc3cccnc3)[nH]n2)cc1	2.08% (inactive)
CCCCC(=O)N1c2ccccc2NC2=C(C(=O)CCC2)C1c1ccccc1Cl (configuration not stated)	-8.07% (inactive)
OC[C@@]1(O)CO[C@@H](OC[C@H]2O[C@@H](OCc3ccccc3)[C@H](O)[C@@H](O)[C@@H]2O)[C@@H]1O	5.36% [at 25.3 µM] (inactive)
Cc1ccc(-c2c(-c3nn(C)c4ncnc(N5CCC(N6CCCCC6)C5)c34)cnn2C)cc1 (configuration not stated)	13.1% (inactive)
COC(=O)C1=CO[C@@H](O[C@@H]2O[C@H](CO)[C@@H](O)[C@H](O)[C@H]2O)[C@H]2[C@@H]1C=C[C@]21C=C([C@H](C)OC(=O)/C=C/c2ccc(O[C@@H]3O[C@H](CO)[C@@H](O)[C@H](O)[C@H]3O)cc2)C(=O)O1	18.3% [at 25.3 µM] (inactive)
CC1(C)CC[C@]2(C(=O)O[C@@H]3O[C@H](CO[C@@H]4O[C@H](CO[C@@H]5O[C@H](CO)[C@H](O)[C@H](O)[C@H]5O)[C@@H](O)[C@H](O)[C@H]4O)[C@@H](O)[C@H](O[C@@H]4O[C@H](CO)[C@@H](O)[C@H](O)[C@H]4O)[C@H]3O)[C@H](O)C[C@]3(C)C(=CCC4[C@@]5(C)CC[C@H](O[C@@H]6OC[C@@H](O)[C@H](O)[C@H]6O)[C@@](C)(C(=O)O)C5CC[C@]43C)[C@@H]2C1 (some centres not stated)	3.01% [at 6.55 µM] (inactive)
O=C(O)CCc1cc2ccoc2cc1O[C@@H]1O[C@H](CO)[C@@H](O)[C@H](O)[C@H]1O	2.28% [at 38.5 µM] (inactive)
COc1c(O[C@@H]2O[C@H](CO)[C@@H](O)[C@H](O)[C@H]2O)c(CCC(=O)O)cc2ccoc12	-1.52% [at 38.5 µM] (inactive)
COC(=O)c1cc(OC)cc(OC)c1C(=O)c1c(OC)cc2c(c1O)C1CCC(O)C(C)(O2)O1 (configuration not stated)	3.04% [at 25.3 µM] (inactive)
CC(C)=CCC/C(C)=C/CO[C@@H]1O[C@H](CO[C@@H]2O[C@@H](CO)[C@H](O)[C@H]2O)[C@@H](O)[C@H](O)[C@H]1O	13.8% [at 25.3 µM] (inactive)
